Test results: PubChem BioAssay (NCI)
Compounds without any hit were thinned out: in the full panel of roughly 83,000, 20% have a hit.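 Testing used 96-well plates and a 48-hour single-concentration exposure. Example: -40 means 40% of the starting cells died.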 Calls of active or inactive are those of the source. How the source made its calls: active means growth percent below 10; inactive means the rest.

Each compound was assayed on HL-60(TB) leukemia (assay: NCI-60 one-dose screen, 48 h (100 = growth as untreated, 0 = no growth, -100 = all killed)). Conditions: 10 µM unless noted.
For `CCOC(=O)c1ccc2nc(-c3c(C)nn(-c4ccccc4)c3N3CCOCC3)[nH]c2c1`, the growth was 95.4% (inactive).
In the case of `COc1ccc(C(=O)c2cc(C)c(OC)c(C)c2)c(OC)c1OC(=O)C(Cl)Cl`, the growth is reported as -35.7% (active).
`S=c1cc(S)c2cc(Br)ccc2[nH]1` was tested, and the growth was 101% (inactive).
With `COc1cc2nc3c(=O)n(CCN(C)C)cnn3c(=O)c2cc1OC` the growth was 106% (inactive).
In the case of `Cc1noc(C)c1-c1ccc2nc(NC(=O)[C@H]3CCN(C#N)C3)cn2c1`, the growth is reported as 95.9% (inactive).
With `COc1ccc2nc(Cl)c(/C=C/C(=O)c3ccc(NC(=O)CSc4nnc(-c5ccc(Cl)c(Cl)c5)n4-c4ccccc4)cc3)cc2c1` the growth was 73.1% (inactive).
`C=C(C)[C@@H]1C[C@@H]2Cc3ccc(Cl)c(C)c3N1O2` was tested, and the growth was 3.4% (active).
For `O=c1c2cccc(F)c2sc2c(N3CCNCC3)nc3ccccc3c12`, the growth was 30.9% (inactive).
With `O=S(=O)(NCCCNc1nccc(-c2c(-c3cccc(F)c3)nc3occn23)n1)c1cccc2ccccc12` the growth was -26.8% (active).
In the case of `CC1(C)CC[C@]2(C(=O)O)CC[C@]3(C)C(=CC[C@@H]4[C@@]5(C)C[C@@H](Cc6cn([C@@H]7O[C@H](CO)[C@@H](O)[C@H](O)[C@H]7O)nn6)[C@H](O)C(C)(C)[C@@H]5CC[C@]43C)[C@@H]2C1`, the growth is reported as 93.4% (inactive).
With `CC[C@]12C=CCN3CC[C@@]4(c5cc([C@H]6CCC(=O)N6)c(OC)cc5N(C)[C@H]4[C@@](O)(C(=O)OC)[C@@H]1OC(C)=O)[C@@H]32` the growth was 109% [2.5 µM] (inactive).
For `COc1ccc(-c2cc(C(=O)N3N=C(c4ccc(N)cc4)CC3c3ccccc3)c3ccccc3n2)cc1` (configuration not stated), the growth was -28% (active).
